The structures appear in SMILES notation. Results filed as inconclusive are left out. Active and inactive are the calls of the source. Rule for the calls, unless noted: active = hit-call score of the fitted dose curve at least 0.9, where 1 is the maximum; inconclusive = response in the unintended direction; inactive = score below 0.9.

Assay [1] in a line: ATG_TAL_CIS: Attagene CIS-FACTORIAL HepG2 Assay for human TAL Basal Promoter (AID 2282966; active = hit-call score of the fitted dose curve at least 0.9, where 1 is the maximum; inactive = score below 0.9;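 note: background control endpoint measuring basal TAL promoter reporter mRNA not a specific factor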). The conditions noted are these: HepG2 Attagene cis-factorial TAL promoter reporter; actives raise or lower the signal. A digest of the protocol: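 Human hepatoma HepG2 cells, transfected with promoter-regulated reporter units, were treated 24 h. Reporter transcript levels, measured through RT-PCR and capillary electrophoresis, were fitted for gain or loss relative to DMSO.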

The nature of assay [2]: ATG_TGFb_CIS: Attagene CIS-FACTORIAL HepG2 Assay for human Transforming Growth Factor (TGF) (AID 2282967; active = hit-call score of the fitted dose curve at least 0.9, where 1 is the maximum; inactive = score below 0.9). Particulars: HepG2 Attagene CIS TGFb reporter, mRNA transcription; actives raise or lower the signal. The method, boiled down: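 Endogenous TGFB1-linked transcription factor activity read as reporter mRNA via RT-PCR and capillary electrophoresis, 24 h after dosing transiently transfected HepG2 cells. Gain or loss of signal fitted relative to DMSO.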

Assay [3] in a line: ATG_VDRE_CIS: Attagene CIS-FACTORIAL HepG2 Assay for human Vitamin D Receptor Element (VDRE) (AID 2282968; active = hit-call score of the fitted dose curve at least 0.9, where 1 is the maximum; inactive = score below 0.9). Particulars: HepG2 VDRE cis-reporter transcription, actives raise or lower the signal. The method, boiled down: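 Steps: transfect HepG2 with multiple reporter transcription units; dose chemicals 24 h; isolate RNA; RT-PCR; label with 6-FAM primer extension; HpaI digest; capillary electrophoresis. Curves fitted both directions against DMSO.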

Assay [4] has as its target Estrogen receptor (Homo sapiens) (UniProt P03372). Put plainly: ATG_ERa_TRANS: Attagene TRANS-FACTORIAL HepG2 Assay for human Estrogen Receptor alpha (ERa) (AID 2282970). The conditions noted are these: HepG2 Attagene TRANS ERa GAL4 reporter, mRNA. A digest of the protocol:
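Signal derives from fluorescence of labelled reporter PCR fragments separated by capillary electrophoresis. HepG2 cells transiently carrying multiple GAL4-UAS reporter units were treated 24 hours, and induction above DMSO baseline was fitted as activity.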

Assay [5] has as its target Steroid hormone receptor ERR1 (Homo sapiens) (UniProt P11474). The assay can be described thus: ATG_ERRa_TRANS: Attagene TRANS-FACTORIAL HepG2 Assay for human Estrogen-Related Receptor alpha (ERRa) (AID 2282971). Particulars: HepG2 Attagene TRANS reporter, ERRa transactivation. A digest of the protocol: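 Signal gain relative to DMSO for an ERRa-Gal4 chimeric receptor, read as reporter mRNA by RT-PCR/capillary electrophoresis. Human HepG2 liver cells, transient multiplex reporter transfection, 24 h chemical exposure.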

Assay [6] concerns the target X-box-binding protein 1 (Homo sapiens) (UniProt P17861). The assay can be described thus: ATG_Xbp1_CIS: Attagene CIS-FACTORIAL HepG2 Assay for human X-box Binding Protein 1 (XBP1) (AID 2282972; active = hit-call score of the fitted dose curve at least 0.9, where 1 is the maximum; inactive = score below 0.9). The conditions noted are these: HepG2 XBP1 cis-element reporter, Attagene multiplex; actives raise or lower the signal. The method, boiled down:
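Reporter transcripts were quantified by RT-PCR with fluorescent primer extension and capillary electrophoresis after 24 h chemical exposure. Cells: transiently transfected HepG2 carrying cis-regulated reporter constructs; data fitted bidirectionally relative to DMSO.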

Assay [7] concerns the target Androgen receptor (Homo sapiens) (UniProt P10275). Put plainly: ATG_AR_TRANS: Attagene TRANS-FACTORIAL HepG2 Assay for human Androgen Receptor (AR) (AID 2282973). Particulars: HepG2 Attagene TRANS-FACTORIAL AR reporter transcription. A digest of the protocol: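 Chimeric nuclear receptor–Gal4 activity was assessed in human HepG2 hepatocytes after 24 h chemical dosing. Induced reporter mRNA was detected via labelled RT-PCR fragments on capillary electrophoresis, and gain of signal was analysed against DMSO.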

The nature of assay [8]: ATG_M_19_TRANS: Attagene TRANS-FACTORIAL HepG2 Assay for M19 Transcription Factor (Internal Marker) (AID 2282974). The conditions noted are these: HepG2 Attagene TRANS-FACTORIAL M19 internal marker reporter. A digest of the protocol: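 Using RT-PCR and capillary electrophoresis, reporter mRNA from transiently transfected human HepG2 cells was quantified following 24 h exposure; activity was fitted in the positive direction against DMSO.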

For assay [9], the target named is Estrogen-related receptor gamma (Homo sapiens) (UniProt P62508). The assay can be described thus: ATG_ERRg_TRANS: Attagene TRANS-FACTORIAL HepG2 Assay for human Estrogen-Related Receptor gamma (ERRg) (AID 2282977).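 Note: hits increase reporter signal over DMSO so potencies reflect activators.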 The conditions noted are these: HepG2 Attagene TRANS reporter, ERRg transactivation. A digest of the protocol: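 Exogenous NR-Gal4 chimera activity measured as reporter transcript induction after 24 h in transiently transfected HepG2 cells. RNA reverse-transcribed, PCR-amplified, 6-FAM-labelled and resolved by capillary electrophoresis; increase over DMSO baseline.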
Chain of Estrogen-related receptor gamma (Homo sapiens) (P62508 whole entry, looked up, the tested form may be a part): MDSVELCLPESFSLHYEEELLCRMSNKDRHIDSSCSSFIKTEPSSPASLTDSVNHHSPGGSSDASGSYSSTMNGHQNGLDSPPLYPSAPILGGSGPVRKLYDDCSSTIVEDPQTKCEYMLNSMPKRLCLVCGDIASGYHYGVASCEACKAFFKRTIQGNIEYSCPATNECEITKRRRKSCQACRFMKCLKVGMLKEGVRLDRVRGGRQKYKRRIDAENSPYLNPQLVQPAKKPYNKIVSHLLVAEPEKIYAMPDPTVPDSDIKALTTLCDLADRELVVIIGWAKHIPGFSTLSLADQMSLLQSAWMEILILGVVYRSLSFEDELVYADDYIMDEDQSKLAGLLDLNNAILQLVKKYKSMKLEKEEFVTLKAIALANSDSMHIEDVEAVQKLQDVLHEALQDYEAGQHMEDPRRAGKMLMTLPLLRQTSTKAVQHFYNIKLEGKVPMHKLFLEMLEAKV

The target in assay [10] is Bile acid receptor (Homo sapiens) (UniProt Q96RI1). Put plainly: ATG_FXR_TRANS: Attagene TRANS-FACTORIAL HepG2 Assay for Farnesoid X Receptor (FXR) (AID 2282979).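 Note: hits raise reporter mRNA above DMSO so AC50 marks FXR activation.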 Particulars: HepG2 Attagene TRANS FXR-GAL4 reporter transcription. The method, boiled down: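 After 24 h chemical treatment of transfected HepG2 cells, GAL4-UAS reporter transcripts driven by an exogenous FXR-GAL4 fusion were measured by RT-PCR and capillary electrophoresis. Increases over DMSO were fitted.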
Chain of Bile acid receptor (Homo sapiens) (Q96RI1 whole entry, looked up, the tested form may be a part): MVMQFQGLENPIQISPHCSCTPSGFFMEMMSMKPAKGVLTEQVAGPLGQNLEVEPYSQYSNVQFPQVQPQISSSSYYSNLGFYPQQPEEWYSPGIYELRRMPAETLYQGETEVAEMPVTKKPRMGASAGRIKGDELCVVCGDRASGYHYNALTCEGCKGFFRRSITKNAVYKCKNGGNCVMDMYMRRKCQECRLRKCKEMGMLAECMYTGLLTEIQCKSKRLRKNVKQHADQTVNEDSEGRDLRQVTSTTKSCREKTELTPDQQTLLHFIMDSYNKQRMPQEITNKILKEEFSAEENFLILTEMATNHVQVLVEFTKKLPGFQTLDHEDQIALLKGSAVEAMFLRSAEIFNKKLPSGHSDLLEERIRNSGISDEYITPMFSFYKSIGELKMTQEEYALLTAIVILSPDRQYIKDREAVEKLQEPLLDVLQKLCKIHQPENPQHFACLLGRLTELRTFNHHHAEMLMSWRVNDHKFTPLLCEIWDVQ

Assay [11] deals with Oxysterols receptor LXR-beta (Homo sapiens) (UniProt P55055). The assay can be described thus: ATG_LXRb_TRANS: Attagene TRANS-FACTORIAL HepG2 Assay for human Liver X Receptor beta (LXRb) (AID 2282981). The conditions noted are these: HepG2 Attagene TRANS GAL4-LXRb reporter, mRNA. The method, boiled down:
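Measures induction of a Gal4-driven reporter transcript in HepG2 cells expressing an exogenous LXRb-Gal4 fusion. Cells are exposed to compound for 24 h before RNA isolation and RT-PCR with capillary electrophoresis detection.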

Assay [12] has as its target Hepatocyte nuclear factor 4-alpha (Homo sapiens) (UniProt P41235). Put plainly: ATG_HNF4a_TRANS: Attagene TRANS-FACTORIAL HepG2 Assay for human Hepatocyte Nuclear Factor 4 alpha (HNF4a) (AID 2282982). Particulars: HepG2 HNF4a transactivation reporter, mRNA readout. The method, boiled down: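 In this trans-factorial format, a chimeric HNF4a-GAL4 fusion drives a GAL4-UAS reporter in transfected HepG2 liver cells. After 24 h treatment, reporter mRNA induction is measured by RT-PCR with capillary electrophoresis, relative to DMSO.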

Assay [13] is described as follows: ATG_M_32_TRANS: Attagene TRANS-FACTORIAL HepG2 Assay for M32 Transcription Factor (Internal Marker) (AID 2282984). Particulars: HepG2 Attagene TRANS M32 internal marker reporter. The method, boiled down: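 After 24 h dosing of transfected HepG2 cells, total RNA was reverse-transcribed, reporter sequences PCR-amplified, 6-FAM labelled by primer extension and HpaI-digested before capillary electrophoresis. Signal increase over DMSO was fitted.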

The target in assay [14] is Nuclear receptor subfamily 4 group A member 2 (Homo sapiens) (UniProt P43354). The assay can be described thus: ATG_NURR1_TRANS: Attagene TRANS-FACTORIAL HepG2 Assay for human Nuclear Receptor Related Protein 1 (NURR1) (AID 2282985). The conditions noted are these: HepG2 Attagene TRANS reporter, mRNA readout. The method, boiled down: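 Chimeric NR-Gal4 fusion activity measured in HepG2 after 24 h treatment. Reporter transcripts detected by RT-PCR and capillary electrophoresis fluorescence; positive-direction curve fitting against DMSO.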
Chain of Nuclear receptor subfamily 4 group A member 2 (Homo sapiens) (P43354 whole entry, looked up, the tested form may be a part): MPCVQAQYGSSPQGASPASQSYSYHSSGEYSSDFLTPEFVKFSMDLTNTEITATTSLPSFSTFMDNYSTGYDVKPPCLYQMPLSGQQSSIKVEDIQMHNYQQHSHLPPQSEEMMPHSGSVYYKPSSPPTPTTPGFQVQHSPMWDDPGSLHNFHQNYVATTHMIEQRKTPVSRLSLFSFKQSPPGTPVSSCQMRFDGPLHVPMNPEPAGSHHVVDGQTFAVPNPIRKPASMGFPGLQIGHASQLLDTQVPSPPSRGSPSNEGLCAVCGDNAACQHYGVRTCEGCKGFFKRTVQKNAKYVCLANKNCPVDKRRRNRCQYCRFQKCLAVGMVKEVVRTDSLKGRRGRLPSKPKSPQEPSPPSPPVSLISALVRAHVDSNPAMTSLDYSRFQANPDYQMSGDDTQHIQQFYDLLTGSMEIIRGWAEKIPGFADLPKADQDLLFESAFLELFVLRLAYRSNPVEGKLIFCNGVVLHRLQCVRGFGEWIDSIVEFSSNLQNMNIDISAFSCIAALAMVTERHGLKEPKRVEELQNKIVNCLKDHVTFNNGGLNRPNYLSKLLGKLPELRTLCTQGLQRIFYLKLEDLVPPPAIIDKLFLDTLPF

The target in assay [15] is Transcriptional activator Myb (Homo sapiens) (UniProt P10242). The assay can be described thus: ATG_Myb_CIS: Attagene CIS-FACTORIAL HepG2 Assay for human Myeloblastosis (Myb) Proto-Oncogene Transcription Factor (AID 2282986; active = hit-call score of the fitted dose curve at least 0.9, where 1 is the maximum; inactive = score below 0.9). The conditions noted are these: HepG2 Attagene CIS-FACTORIAL Myb reporter transcription; actives raise or lower the signal. The method, boiled down: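 In this HepG2 transient-transfection format, cis-regulated reporter mRNA is quantified 24 h post-dosing by RT-PCR with capillary electrophoresis, fitted bidirectionally to DMSO baseline.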
Chain of Transcriptional activator Myb (Homo sapiens) (P10242 whole entry, looked up): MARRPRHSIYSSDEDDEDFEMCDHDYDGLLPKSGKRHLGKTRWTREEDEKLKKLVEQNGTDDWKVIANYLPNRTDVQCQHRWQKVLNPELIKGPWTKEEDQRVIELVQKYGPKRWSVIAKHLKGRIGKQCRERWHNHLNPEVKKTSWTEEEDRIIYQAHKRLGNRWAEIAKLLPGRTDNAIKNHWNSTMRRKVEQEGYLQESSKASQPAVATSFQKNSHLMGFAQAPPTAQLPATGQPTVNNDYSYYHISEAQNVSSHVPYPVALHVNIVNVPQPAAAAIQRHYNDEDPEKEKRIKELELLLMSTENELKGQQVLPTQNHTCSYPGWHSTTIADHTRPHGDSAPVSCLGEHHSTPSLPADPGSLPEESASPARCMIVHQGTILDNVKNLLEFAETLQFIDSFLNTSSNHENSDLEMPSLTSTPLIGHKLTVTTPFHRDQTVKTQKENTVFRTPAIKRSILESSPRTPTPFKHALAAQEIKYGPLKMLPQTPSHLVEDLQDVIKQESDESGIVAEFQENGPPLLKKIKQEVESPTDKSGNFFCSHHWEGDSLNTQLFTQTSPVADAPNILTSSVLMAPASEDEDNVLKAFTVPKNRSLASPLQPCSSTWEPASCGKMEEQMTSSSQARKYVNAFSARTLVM

The target of assay [16] is Glucocorticoid receptor (Homo sapiens) (UniProt P04150). The assay can be described thus: ATG_GR_TRANS: Attagene TRANS-FACTORIAL HepG2 Assay for human Glucocorticoid Receptor (GR) (AID 2282978).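 Note: activators score as hits since higher reporter transcript over DMSO is fitted.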 The conditions noted are these: HepG2 Attagene TRANS GR reporter, mRNA transcription. The method, boiled down: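 Exogenous NR-GAL4 fusion activity was assessed through induced GAL4-UAS reporter transcripts in transfected human HepG2 cells, quantified after 24 h by RT-PCR and fluorescent capillary electrophoresis with DMSO as baseline.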

Assay [17] is described as follows: ATG_GAL4_TRANS: Attagene TRANS-FACTORIAL HepG2 Assay for GAL4 (Internal Marker) (AID 2282976). Particulars: HepG2 Attagene TRANS GAL4 internal marker reporter. A digest of the protocol: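 Liver HepG2 line bearing multiplexed GAL4-UAS reporter constructs; 24 h chemical treatment. Transcripts were quantified as fluorescent fragments on capillary electrophoresis after RT-PCR and HpaI cut, with activity fitted upward from DMSO.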

The nature of assay [18]: ATG_M_06_TRANS: Attagene TRANS-FACTORIAL HepG2 Assay for M06 Transcription Factor (Internal Marker) (AID 2282983). Particulars: HepG2 Attagene TRANS M06 internal marker reporter. The method, boiled down: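 Multi-reporter-transfected HepG2, 24 h treatment; reporter transcripts quantified via RT-PCR, primer-extension labelling and CE. DMSO-normalized gain-of-signal fit.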

Assay [19] deals with Oxysterols receptor LXR-alpha (Homo sapiens) (UniProt Q13133). The assay can be described thus: ATG_LXRa_TRANS: Attagene TRANS-FACTORIAL HepG2 Assay for human Liver X Receptor alpha (LXRa) (AID 2282980). The conditions noted are these: HepG2 Attagene TRANS reporter, LXRa transactivation. The method, boiled down:
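In this multiplexed TRANS system, compounds act on HepG2 cells carrying GAL4-UAS reporter units and a receptor-GAL4 fusion for 24 h. Induced reporter RNA is amplified, fluorescently labelled and sized by capillary electrophoresis, with DMSO as baseline.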

Chain of Oxysterols receptor LXR-beta (Homo sapiens) (P55055 whole entry, looked up, the tested form may be a part): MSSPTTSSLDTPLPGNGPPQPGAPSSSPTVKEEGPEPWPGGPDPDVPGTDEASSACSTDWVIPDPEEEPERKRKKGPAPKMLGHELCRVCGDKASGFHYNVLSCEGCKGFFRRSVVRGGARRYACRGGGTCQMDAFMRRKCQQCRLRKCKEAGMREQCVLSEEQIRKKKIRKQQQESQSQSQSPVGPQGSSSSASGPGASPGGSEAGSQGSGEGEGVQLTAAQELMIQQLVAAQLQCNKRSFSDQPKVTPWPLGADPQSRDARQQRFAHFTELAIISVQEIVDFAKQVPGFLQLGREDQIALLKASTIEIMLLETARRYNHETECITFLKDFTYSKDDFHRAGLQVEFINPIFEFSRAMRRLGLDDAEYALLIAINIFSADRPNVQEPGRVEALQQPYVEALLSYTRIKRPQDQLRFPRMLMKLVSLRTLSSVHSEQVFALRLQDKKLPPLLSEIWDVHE
Chain of X-box-binding protein 1 (Homo sapiens) (P17861 whole entry, looked up): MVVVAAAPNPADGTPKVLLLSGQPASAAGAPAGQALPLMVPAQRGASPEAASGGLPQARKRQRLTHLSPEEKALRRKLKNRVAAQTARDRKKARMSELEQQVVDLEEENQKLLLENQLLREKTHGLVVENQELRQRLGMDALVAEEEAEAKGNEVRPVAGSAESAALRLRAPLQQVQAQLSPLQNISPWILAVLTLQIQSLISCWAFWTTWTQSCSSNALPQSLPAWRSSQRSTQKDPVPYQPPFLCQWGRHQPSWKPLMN
Chain of Oxysterols receptor LXR-alpha (Homo sapiens) (Q13133 whole entry, looked up, the tested form may be a part): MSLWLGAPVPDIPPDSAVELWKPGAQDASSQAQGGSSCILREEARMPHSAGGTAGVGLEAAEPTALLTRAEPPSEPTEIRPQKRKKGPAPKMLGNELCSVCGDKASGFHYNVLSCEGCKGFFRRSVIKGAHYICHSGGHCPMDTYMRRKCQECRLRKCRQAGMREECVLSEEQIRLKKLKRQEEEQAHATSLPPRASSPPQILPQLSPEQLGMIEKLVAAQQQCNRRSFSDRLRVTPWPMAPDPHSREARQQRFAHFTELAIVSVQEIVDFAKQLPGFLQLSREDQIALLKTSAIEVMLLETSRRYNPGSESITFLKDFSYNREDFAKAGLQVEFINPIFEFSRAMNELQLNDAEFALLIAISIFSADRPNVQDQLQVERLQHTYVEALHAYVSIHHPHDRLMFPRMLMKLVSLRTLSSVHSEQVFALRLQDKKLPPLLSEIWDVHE
Chain of Hepatocyte nuclear factor 4-alpha (Homo sapiens) (P41235 whole entry, looked up, the tested form may be a part): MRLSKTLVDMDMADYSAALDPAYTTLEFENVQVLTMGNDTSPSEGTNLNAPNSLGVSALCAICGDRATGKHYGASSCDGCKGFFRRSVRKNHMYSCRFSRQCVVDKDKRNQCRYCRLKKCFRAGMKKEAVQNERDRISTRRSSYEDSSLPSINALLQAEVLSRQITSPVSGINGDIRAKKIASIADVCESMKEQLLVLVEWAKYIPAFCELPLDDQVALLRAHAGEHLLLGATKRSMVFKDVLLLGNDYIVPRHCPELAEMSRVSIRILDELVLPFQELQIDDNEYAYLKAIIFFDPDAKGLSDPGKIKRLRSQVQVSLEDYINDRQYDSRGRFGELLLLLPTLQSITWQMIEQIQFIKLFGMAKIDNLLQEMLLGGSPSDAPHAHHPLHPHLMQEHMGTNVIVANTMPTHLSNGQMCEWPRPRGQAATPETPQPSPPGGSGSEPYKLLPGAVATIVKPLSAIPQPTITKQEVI
Chain of Estrogen receptor (Homo sapiens) (P03372 whole entry, looked up, the tested form may be a part): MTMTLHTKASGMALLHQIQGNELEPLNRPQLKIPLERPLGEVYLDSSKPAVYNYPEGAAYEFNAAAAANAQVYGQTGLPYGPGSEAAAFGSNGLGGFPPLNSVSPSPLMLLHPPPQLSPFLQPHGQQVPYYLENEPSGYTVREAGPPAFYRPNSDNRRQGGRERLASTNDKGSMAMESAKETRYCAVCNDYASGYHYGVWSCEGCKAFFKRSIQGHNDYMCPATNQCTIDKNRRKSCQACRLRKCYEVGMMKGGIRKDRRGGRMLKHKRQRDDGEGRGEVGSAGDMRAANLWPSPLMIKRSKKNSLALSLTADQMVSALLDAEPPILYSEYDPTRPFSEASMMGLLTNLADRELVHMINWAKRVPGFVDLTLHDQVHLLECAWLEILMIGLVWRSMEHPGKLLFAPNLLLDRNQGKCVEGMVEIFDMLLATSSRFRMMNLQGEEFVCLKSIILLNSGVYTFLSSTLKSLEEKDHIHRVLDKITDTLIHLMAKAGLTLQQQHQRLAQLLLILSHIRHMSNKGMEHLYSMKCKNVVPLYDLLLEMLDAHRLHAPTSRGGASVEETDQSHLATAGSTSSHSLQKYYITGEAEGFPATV
Chain of Steroid hormone receptor ERR1 (Homo sapiens) (P11474 whole entry, looked up, the tested form may be a part): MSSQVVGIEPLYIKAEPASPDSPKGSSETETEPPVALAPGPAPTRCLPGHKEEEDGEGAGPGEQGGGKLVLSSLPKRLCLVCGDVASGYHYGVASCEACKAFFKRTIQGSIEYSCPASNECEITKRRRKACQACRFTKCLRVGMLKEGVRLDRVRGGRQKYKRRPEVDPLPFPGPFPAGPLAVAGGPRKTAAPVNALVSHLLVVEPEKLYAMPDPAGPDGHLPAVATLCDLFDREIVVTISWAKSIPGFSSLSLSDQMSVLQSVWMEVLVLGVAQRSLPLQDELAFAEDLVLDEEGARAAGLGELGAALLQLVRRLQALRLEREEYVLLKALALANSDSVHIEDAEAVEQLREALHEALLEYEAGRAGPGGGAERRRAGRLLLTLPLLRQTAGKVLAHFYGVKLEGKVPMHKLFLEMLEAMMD

`O=C(c1ccccc1)C(Cl)Cl`: the call in [1], in [2], in [4], in [5], in assay [7] and in assay [8] was inactive. Besides, the result in [9], in assay [10], in [11], in assay [12], in assay [13] and in assay [14] was inactive. The result in assay [15] was inactive. The figures for the AC50 in [3] and in assay [6] were 7.69 µM (active) and 25.1 µM (active), respectively.
Turning to `CC(=O)OC(c1ccccc1)C(Cl)(Cl)Cl` (stereo not given), the result in assay [1], in [2], in [3], in assay [6], in [8] and in [16] was inactive. Besides, the call in assay [10], in assay [11], in [13] and in assay [15] was inactive. For the same compound, the half-maximal activity concentration (AC50) in assay [4] is 34.8 µM (active).
Turning to `O=C(O)C(F)(F)C(F)(F)C(F)(F)C(F)(F)C(F)(F)C(F)(F)F`, the result in assay [1], in [2], in [3], in [6], in assay [8] and in assay [17] was inactive. For the same compound, the call in assay [10], in [11], in [12], in assay [18], in assay [13] and in assay [14] was inactive. Also, in [15], the result was inactive.
As to `CC(C)(OO)c1ccccc1`, the compound was called inactive in assay [1], in [2], in assay [3], in assay [6], in assay [8] and in [10]. Moreover, the compound was classed as inactive in [13] and in assay [15]. Also, in assay [4], the concentration at half-maximal activity (AC50) was 100 µM (active).
`ClCC(Cl)CCl`: the compound was called inactive in assay [1], in assay [2], in assay [3], in [6], in [8] and in assay [17]. In addition, the compound was called inactive in assay [9], in assay [19], in assay [18], in assay [13], in assay [14] and in assay [15].
Regarding `Oc1c(I)cc(I)cc1I`, the AC50 in assay [1] was 76.1 µM (active); in assay [3] it was 19 µM (active); in [6], 33.6 µM (active); in assay [10] it was 100 µM (active); in [14] it was 100 µM (active). The outcome in assay [2], in [4], in assay [7], in assay [8], in assay [9] and in assay [12] was inactive. In addition, the compound was classed as inactive in assay [18], in [13] and in [15].
Take `CNC`: the outcome in [1], in [2], in [3], in assay [4], in [6] and in [8] was inactive. Besides, the compound was called inactive in assay [17], in assay [16], in [11], in [13], in [14] and in [15].
Consider `C(=NC1CCCCC1)=NC1CCCCC1`, for which the compound was called inactive in assay [1], in [2], in [4], in [8], in assay [9] and in [19]. In addition, the compound was called inactive in [12], in assay [18] and in assay [15]. In addition, the values for the half-maximal activity concentration (AC50) in [3] and in assay [6] were 3.69 µM (active) and 1.97 µM (active), respectively.
In the case of `CC(=[OH+])/C=C(/C)[O-].CC(=[OH+])/C=C(/C)[O-].CC(=[OH+])/C=C(/C)[O-].[Fe]`, the call in assay [1], in assay [2], in [3], in assay [4], in [6] and in assay [8] was inactive. The call in assay [10], in assay [19], in assay [11], in assay [12], in assay [14] and in [15] was inactive.
For the compound `NNC(=S)NN`, the outcome in [1], in assay [2], in [3], in assay [4], in assay [5] and in assay [6] was inactive. Besides, the result in assay [8], in assay [11], in [18], in assay [13] and in assay [15] was inactive.

The term AC50 denotes the midpoint of the concentration-response curve, whichever way the signal moves.

These data come from PubChem BioAssay (EPA / NIEHS).
